Sampled rows, rich in hits. Any-hit rate of the full collection: about 2.3%.
Jurkat NFkB inh – lowers PMA/ionomycin-induced NF-kB signal in Jurkat cells. PMA/ionomycin-induced NF-kB luciferase reporter, luminescence. inhibition, % at 4 µM. 330,000 tested, 0.53% active. AID 435003; in the data active means inhibition above about 50%
Gli-Sufu block – blocks Gli-Sufu signaling in a luciferase reporter | Sufu-KO-LIGHT fibroblasts, Gli luciferase reporter luminescence | inhibition, % at 5 µM | 340,000 tested, 0.74% active | AID 588413;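 active means inhibition above about 55%, limit read from the data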;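 further: 0% = DMSO-treated cells and 100% = wells with medium but no cells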
Shn3 inh set2 – Schnurri-3 reporter inhibition in Clone20 osteoblasts. 360,000 tested, 0.52% active. inhibition, % at 12.5 µM. Clone20 osteoblast Shn3 3'UTR firefly luciferase, 24 h;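 active means mean inhibition of at least 75% with every replicate also reaching 75%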;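 further: 0% = median of neutral control wells and 100% = pilot-screen positive control compound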
aSyn UTR inh – MLPCN primary screen, SNCA 5' untranslated region; alpha-synuclein 5'UTR reporter, inhibitor activity; inhibition, % (tested at 7.5 µM); 300,000 tested, 0.82% active; AID 1813; in the data active means inhibition above about 60%;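 further: H4 neuroglioblastoma cells stably carrying SNCA 5'UTR luciferase fusion; 0% = DMSO wells and 100% = positive control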
TAG inh – reduces triacylglycerol accumulation in H9c2 cells. Nile Red lipid (TAG) fluorescence; cells loaded with 200 µM oleic acid. inhibition, % at 12.5 µM. 230,000 tested, 0.66% active. AID 651582;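 active means pattern-corrected inhibition of lipid staining of at least 50% with the nuclear-stain viability signal not falling by more than 50%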;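 further: 0% = DMSO wells and 100% = triacsin C control wells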
697 NFkB inh – lowers PMA/ionomycin-induced NF-kB signal in 697 B cells. 697 B-cell NF-kB luciferase reporter, 16 h. inhibition, % at 4 µM. 330,000 tested, 0.33% active; in the data active means inhibition above about 35%
Gli antag conf – Gli-SUFU antagonism confirmation, single concentration; AID 602428; inhibition, % at 5 µM; Sufu-KO-LIGHT cells, Gli luciferase reporter, luminescence; 2,500 tested, 40% active; shares compounds with Gli-Sufu block;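 active means mean inhibition at 5 µM reaching about 45%, limit read from the data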;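 further: plate controls were DMSO-treated cells for no effect and wells lacking cells for full effect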
Gli cytotox – counter-screen for Gli-SUFU antagonists: cytotoxicity; shares compounds with Gli-Sufu block; Sufu-KO-LIGHT cells cytotoxicity, ATP luminescence; cytotoxicity, % at 5 µM; 2,500 tested, 32% active; AID 651994;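 active means mean cytotoxicity at 5 µM above about 25%, limit read from the data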;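 further: cells exposed to compound overnight for roughly 16 to 18 hours; plate controls were DMSO wells with cells for no effect and medium without cells for full effect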
Wnt3a cs – inhibits Wnt3a reporter, counter-screen for Gli-SUFU antagonists. shares compounds with Gli-Sufu block. Wnt-LIGHT cells, Wnt3a-driven luciferase reporter, luminescence. inhibition, % at 6.25 µM. 2,500 tested, 20% active. AID 651995;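 active means mean inhibition above about 25%, limit read from the data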
* hit, by the source's call; x = no result given.

SMILES | Jurkat NFkB inh | Gli-Sufu block | Shn3 inh set2 | aSyn UTR inh | TAG inh | 697 NFkB inh | Gli antag conf | Gli cytotox | Wnt3a cs
C/C(=N\NC(=O)CC(C)C)c1ccc(N2CCCCC2)cc1 | -17.5 | -15.9 | -19.2 | -62.0 | x | -35.8 | x | x | x
CCOc1ccc(-c2nnc(-c3ccccc3)n2-c2ccccc2)cc1 | -6.4 | -7.5 | -18.8 | -22.2 | 9.7 | -61.2 | x | x | x
O=C(Nc1ccccc1)C1=C[C@@H](C2CCCCC2)C[C@@H](OCCCCO)O1 | -39.6 | 67.9* | -56.4 | 26.5 | -7.9 | -35.4 | 79.5* | 3.0 | 2.7
CCC(C)[C@H](NC(=O)N1CC(=O)Nc2ccccc21)C(=O)Nc1nccs1 (stereo partly drawn) | -0.6 | 59.9* | -30.7 | -43.9 | x | -2.2 | 12.6 | 25.9* | -8.9
Cc1nc(NCCc2ccc(S(N)(=O)=O)cc2)c2c(C)c(C)sc2n1 | 8.0 | 62.8* | 79.3 | -15.8 | -54.7 | -25.6 | 58.5* | 38.9* | 24.9
CCOC(=O)c1c(C)[nH]c(C(=O)Cn2nnc(-c3ccc(Cl)cc3)n2)c1C | -18.4 | 56.4* | -2.9 | 33.3 | x | 9.3 | 12.1 | 13.3 | -11.0
COc1ccc(OC)c(NC(=O)COC(=O)c2ccc(-n3cnnn3)cc2)c1 | -8.5 | 69.3* | 0.1 | 3.6 | -7.8 | 5.5 | 10.1 | -3.9 | -14.1
CC1(C)C(=O)OC(c2cccn2-c2cccc([N+](=O)[O-])c2)C2(CCCCC2)C1=O (stereo not drawn) | 2.0 | x | x | 40.2 | x | 10.5 | x | x | x
COc1ccc(NC(=O)N2Cc3ccccc3CC2C(=O)NC(C)(C)C)cc1 (stereo not drawn) | -3.3 | 7.4 | -1.3 | 3.0 | 1.4 | -1.3 | x | x | x
Cc1ccc(/C=C/c2nnc(-c3ccccc3)o2)cc1 | -41.3 | -46.5 | -37.0 | -108.8 | x | -95.9 | x | x | x
CC1(C)Cc2ccccc2C(/C(=N\Nc2cccc(Cl)c2)C(N)=O)=N1 | 8.3 | 9.7 | 42.1 | 19.7 | x | -16.7 | x | x | x
Cc1ccc(NC(=O)Nn2cnnc2)c(C)c1 | 14.8 | 55.1* | -1.7 | -13.2 | -0.9 | 11.6 | 31.1 | 8.0 | 9.6
CC1CN(C(=O)c2ccccc2C(=O)c2ncc[nH]2)CC(C)O1 (stereo not drawn) | -4.4 | 1.8 | -0.8 | -3.7 | x | 16.7 | x | x | x
O=C(Cc1ccc(Cl)cc1)N1CCN(c2ccccc2)CC1 | -0.2 | 52.5 | 7.1 | -19.2 | x | -30.5 | 23.3 | 13.0 | -40.2
CC(=O)c1ccccc1NC(=O)COC(=O)c1ccccc1NC(=O)c1ccccc1 | -6.5 | -6.3 | -10.1 | x | x | 7.1 | x | x | x
O=C(Nc1ccccc1)C1=C[C@H](C2CCCCC2)C[C@H](OCCCCO)O1 | -53.6 | 62.4* | -58.4 | 4.9 | x | -38.5 | 82.3* | 4.5 | -45.8
Cc1cccnc1NC(=O)CSc1ccc2c(c1)OCCO2 | -6.4 | -11.2 | 3.8 | x | -3.9 | 15.0 | x | x | x
CC1CCN(S(=O)(=O)c2ccc(NC(=O)Cc3ccccc3)cc2)CC1 | 13.3 | 56.2* | -24.8 | 19.1 | x | -9.1 | 20.1 | 23.4 | -16.8
Clc1ccccc1CN1CCSCC1 | -4.4 | 5.5 | -1.0 | 9.6 | x | -5.2 | x | x | x
CC(=O)N(C)c1cccc(-c2ccc3nnc(C)n3n2)c1 | -3.1 | 56.5* | 3.4 | -1.9 | x | 18.8 | 15.7 | 1.7 | 22.9
COc1ccc(CCNC(=O)CN(Cc2ccc(Cl)cc2)S(C)(=O)=O)cc1OC | 9.1 | -10.8 | 3.0 | 8.5 | 9.0 | 6.6 | x | x | x
O=C1Oc2ccccc2C(=O)/C1=C/N1CCN(c2ccccc2F)CC1 | -7.5 | 31.0 | 0.2 | 11.8 | 9.4 | -3.6 | x | x | x
CCOc1cccc(-c2c(C(=O)N/N=C(\C)c3ccccn3)nnn2-c2nonc2N)c1 | x | 74.6* | 93.9* | 90.0* | x | x | 85.7* | 50.9* | 87.6*
COc1ccc(S(=O)(=O)NC2CC(C)(C)NC(C)(C)C2)cc1C(C)C | -1.0 | 51.4 | x | 6.8 | 13.1 | 2.2 | 16.5 | 11.2 | -18.2
O=C1/C(=C/c2ccccc2)SC(=S)N1CCCC(=O)N1CCCCC1CCO (stereo not drawn) | 12.4 | 59.4* | -44.2 | -3.0 | x | -18.1 | 24.6 | 1.9 | -4.4
COc1ccc(CCNC(=O)c2cc([N+](=O)[O-])ccc2N2CCOCC2)cc1 | 27.8 | 0.8 | 7.5 | -18.9 | 10.7 | 6.8 | x | x | x
